High-throughput results: PubChem BioAssay, National Center for Advancing Translational Sciences (NCATS)
ALDH1A1 block: inhibitors of human aldehyde dehydrogenase 1A1; P00352; Purified ALDH1A1, NADH fluorescence, propionaldehyde substrate; AID 1030; 7.3% of 220,000 active; Potency, µM (titrated, usually from 75.3 µM), actives largely listed as inhibitors
HPGD block: HPGD (human) dehydrogenase inhibition; purified HPGD, NADH fluorescence kinetic, PGE2 substrate; 4.3% of 150,000 active; Potency, µM, most hits filed as inhibitors
Target sequence (P15428 whole entry, looked up): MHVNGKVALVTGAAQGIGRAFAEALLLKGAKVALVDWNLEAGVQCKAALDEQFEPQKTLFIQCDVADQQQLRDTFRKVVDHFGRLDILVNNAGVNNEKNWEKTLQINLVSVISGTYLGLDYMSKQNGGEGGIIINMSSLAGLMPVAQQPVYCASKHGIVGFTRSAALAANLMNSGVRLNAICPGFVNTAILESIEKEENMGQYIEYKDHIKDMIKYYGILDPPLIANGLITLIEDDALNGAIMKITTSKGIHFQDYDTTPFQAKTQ
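NADH formation kinetics: reaction with 30 uM PGE2 and 1 mM NAD+ (final), 20 nM enzyme, Tris-HCl pH 8 with Tween 20, after 15 min compound preincubation at room temperature. Fluorescence change, last versus first of five reads.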
IMPase inh: cell-permeable inhibitors of inositol monophosphatase (IMPase). CHO-M1 cells, IP1 accumulation, HTRF TR-FRET ratio. inhibition (IP1 accumulation), % at 46.1 µM. 120,000 tested, under 10 active; active = well fitted curve in the direction sought with a large enough effect in the signal ratio, not every such curve was filed as active; inconclusive = small, poorly fitted or top-dose-only effect, or a change in a side signal; inactive = no such curve, though single readings can be large or run the other way; the % refers to the signal ratio;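 also: cells stimulated with carbachol in lithium chloride buffer; higher means more IMPase inhibition seen as more IP1 and lower FRET ratio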
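Seeded CHO-M1 cells were dosed with compound at up to 46 uM, stimulated with carbachol for 30 min, then lysed in IP-One detection reagents. Higher IP1 lowers the TR-FRET signal.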
Large screens that a line does not name were inactive. Only some compounds are listed: those with a hit (about 9% of all), similar ones and a draw of the others. Unless noted, calls follow the shape of the dose curve; as a rule, active = well fitted inhibition curve with a large enough effect (not every such curve was filed as active); inconclusive = small, poorly fitted or top-dose-only effect, or another doubt; inactive = no such curve, though single readings can be large or run the other way.

CCOC(=O)[C@H](CCc1ccccc1)N[C@@H](C)C(=O)N1[C@H](C(=O)O)C[C@H]2CCC[C@@H]21	none
COc1cccc(OC)c1C(=O)NC(=S)Nc1ccc2oc(=O)ccc2c1	ALDH1A1 block inconclusive
O=C(c1cc(Cl)cc(Cl)c1)N1CCOCC1	none
CSC1=C(C#N)C(c2ccc3c(c2)OCO3)C2=C(CCCC2=O)N1 (centres undefined)	HPGD block 16µM (no result: IMPase inh)
CCn1c2ccccc2c2cc(NC(=O)CSc3nnc(C4CC4)n3Cc3ccco3)ccc21	ALDH1A1 block 18µM, HPGD block inconclusive
O=C(O)/C=C/C(=O)c1ccc(O)cc1	ALDH1A1 block 14µM (no result: HPGD block, IMPase inh)
Cn1c(C(=O)N2CCc3ccccc3C2)cc2oc3ccccc3c21	HPGD block 0.71µM
CCc1ncc(CO)n1Cc1cccc2ccccc12	none (no result: IMPase inh)
CCCCn1nnc(NC(=S)NC(=O)c2cccs2)n1	ALDH1A1 block 20µM (no result: HPGD block)
NCCCCCCCCCCN	none
CCCCN=C(NNc1ccc(Br)cc1)C(=O)OCC	ALDH1A1 block 14.1µM
Cc1ccc(S(=O)(=O)CCC(=O)OCc2ccc(Cl)c(Cl)c2)cc1	ALDH1A1 block inconclusive
CC/C=C\C/C=C\C/C=C\C/C=C\C/C=C\CCC(=O)O[C@H](COCCCCCCCCCCCCCCCC)COP(=O)([O-])OCC[N+](C)(C)C	none (no result: IMPase inh)
O=C(NC1(O)C(=O)c2ccccc2C1=O)c1ccccc1	ALDH1A1 block 1.4µM
COc1ccc(Br)c(C(=O)Nc2ccc(F)cc2)c1	none (no result: HPGD block, IMPase inh)
Cc1ccc(S(=O)(=O)N(C)C)cc1NC(=O)CSc1ncc(C(F)(F)F)cc1Cl	none (no result: IMPase inh)
CN(c1ccccc1C(=O)N1CCN(Cc2ccc3c(c2)OCO3)CC1)S(C)(=O)=O	none (no result: HPGD block, IMPase inh)
COc1ccccc1NC(=O)CCSCCC(=O)Nc1ccccc1OC	ALDH1A1 block 14µM (no result: IMPase inh)
Nc1ccccc1S(=O)(=O)NC1=NCCCCC1	none (no result: IMPase inh)
Cc1nnc(SC2CC(=O)N(c3ccccc3)C2=O)s1 (centres undefined)	ALDH1A1 block 0.71µM, HPGD block 13µM
CC(=O)Oc1ccc(C(=O)Cc2ccccn2)c(O)c1	none (no result: IMPase inh)
CCC(C)NC(=O)c1ccc2c(SCC(=O)O)c3c(nc2c1)CCCC3 (centres undefined)	ALDH1A1 block inconclusive, HPGD block 22µM (no result: IMPase inh)
Cc1nc2c(n1C1CCCCC1)C(=O)c1ccccc1C2=O	ALDH1A1 block inconclusive, IMPase inh inconclusive
COc1ccc(-c2oc3ncn4nc(-c5ccccc5C)nc4c3c2-c2ccc(OC)cc2)cc1	none (no result: ALDH1A1 block, HPGD block)
O=c1c2oc3ccccc3c2[nH]c(=S)n1-c1ccccc1	ALDH1A1 block 7.9µM, IMPase inh inconclusive
CC1=NN(C(=O)c2ccncc2)C(=O)[C@@H]1N=Nc1ccc2ccccc2c1	none (no result: IMPase inh)
N#CCCN(CCC#N)C(=O)c1ccc2c(c1)OCO2	none
Cc1nnc(NS(=O)(=O)c2ccc(N)cc2)s1	none
[NH-]c1ncnc2c1N=C[N+]2=CC=CCO	none (no result: HPGD block, IMPase inh)
Cc1nn(C)c(C)c1/C=C1/SC(=S)NC1=O	ALDH1A1 block inconclusive
Cc1cccc(NC(=O)C2CCCN(S(=O)(=O)c3cccc4nonc34)C2)c1C (centres undefined)	none (no result: ALDH1A1 block, HPGD block)
O=C(c1cccc(Cl)c1)N1CCN(c2ccccn2)CC1	ALDH1A1 block inconclusive
COc1cc(OC)c([C@@H]2O[C@H](CO)[C@@H](O)[C@H](O)[C@H]2O)c(OC)c1	none (no result: IMPase inh)
O=C(Oc1ccc(C(=S)N2CCCCC2)cc1)c1ccccc1	ALDH1A1 block 11µM (no result: HPGD block, IMPase inh)
CNc1nc(C)c(C(=O)c2ccc(Cl)cc2)s1	none
O=C(CC(Nc1ccccc1)C(=O)O)c1ccccc1 (centres undefined)	ALDH1A1 block 1.8µM
CC(C)CC(NC(=O)c1ccc(Cl)cc1)C(=O)OCc1cc([N+](=O)[O-])cc2c1OCOC2 (centres undefined)	ALDH1A1 block inconclusive (no result: IMPase inh)
O=C(NNC(=S)Nc1ccc(Cl)cc1Cl)c1ccncc1	ALDH1A1 block 3.16µM, HPGD block inconclusive
COc1ccc(CN2C(=O)c3ccccc3C2C(=O)NC2CCCC(C)C2C)c(OC)c1 (centres undefined)	none (no result: HPGD block, IMPase inh)
Fc1ccc(C2=Nn3c(Cc4ccccc4F)nnc3SC2)cc1	none
Clc1ccc(CO/N=C/c2cccs2)cc1	none (no result: HPGD block, IMPase inh)
COc1ccc(S(=O)(=O)N(C)c2ccc(C(N)=O)cc2)cc1	none
O=C1CCCN1CCCN1C(=O)N[C@@H](Cc2ccccc2)C1=O	none
OCCC1CN(Cc2cccn2-c2ccccn2)CCN1Cc1ccccc1 (centres undefined)	none (no result: HPGD block, IMPase inh)
COC(=O)[C@@H](NC(=O)NC1CCCc2ccccc21)C(C)C (some centres undefined)	IMPase inh inconclusive
O=C(NCc1cccnc1)/C(=C/c1ccc(-c2cccc(Cl)c2)o1)S(=O)(=O)c1ccccc1	ALDH1A1 block 13µM
